Measurements reported in PubChem BioAssay (NCI).
The panel holds about 79,000 compounds, 15% with a hit somewhere; the sample as a whole holds those more often. A number with no mark means an inactive call. Activity calls are given as the source filed them. Rule as the data show it: active = growth inhibition above about 70%; inactive = the rest. Where a SMILES comes first, the peptide text is derived from it. The star is where a group is joined. Cbz = O=C(OCc1ccccc1)*; NHNH2 = NN*

What was measured:
[1] = NCI Yeast Anticancer Drug Screen. Data for the rad50 strain (AID 155);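 also: 0% = growth of vehicle-only cultures of the same strain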; settings: S. cerevisiae rad50 strain growth inhibition, hits give high values; at 50.0 µM unless noted
Procedure, shortened: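 Growth of the mutant yeast was measured after compound exposure and referenced to vehicle-treated cultures.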

[2] = NCI Yeast Anticancer Drug Screen. Data for the mec2-1 strain (AID 157); settings: S. cerevisiae mec2-1 strain, hits give high values; at 50.0 µM unless noted
Procedure, shortened: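 Test agents were screened against the mec2-1 yeast strain, with defined DNA repair or cell cycle alteration. Growth was scored as inhibition against vehicle-only controls.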

[3] = NCI Yeast Anticancer Drug Screen. Data for the sgs1 mgt1 strain (AID 161);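 also: 0% = growth of cultures given vehicle only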; settings: S. cerevisiae sgs1 mgt1 strain, hits give high values; at 50.0 µM unless noted
Procedure, shortened: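 Test agents were incubated with a DNA-repair-mutant yeast strain. Growth was then read and compared against vehicle-treated controls.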

[4] = NCI Yeast Anticancer Drug Screen. Data for the cln2 rad14 strain (AID 165);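 also: 0% = growth equal to vehicle treated cultures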; settings: S. cerevisiae cln2 rad14 strain, hits give high values; at 50.0 µM unless noted
Procedure, shortened: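 Growth of compound-exposed yeast (cln2 rad14 genotype) measured and expressed as inhibition relative to vehicle.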

[5] = NCI Yeast Anticancer Drug Screen. Data for the bub3 strain (AID 167); settings: S. cerevisiae bub3 mutant strain, hits give high values; at 50.0 µM unless noted
Procedure, shortened: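 Whole-cell yeast assay. The mutant strain was incubated with compounds, and growth inhibition was determined by comparison with vehicle-treated cells.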

[6] = NCI Yeast Anticancer Drug Screen. Data for the mlh1 rad18 strain (AID 175); settings: S. cerevisiae mlh1 rad18 strain growth inhibition, hits give high values; at 50.0 µM unless noted
Procedure, shortened: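 In this whole-cell yeast screen, a strain with altered DNA damage repair is challenged with compound, and its growth is measured against matched vehicle-treated controls.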

Row | SMILES | growth inhibition [1] | growth inhibition [2] | growth inhibition [3] | growth inhibition [4] | growth inhibition [5] | growth inhibition [6]
1 | Cc1ccc(O)c(C=NCCN=Cc2cc(C)ccc2O)c1.[Cu+2] | 1.9% | 5.25% | 6.15% | 8.45% | -20.6% | 13.3%
2 | COc1cc2c(cc1OC)C(Cl)C(c1ccc(Br)cc1)=C2Cl (stereo not drawn) | 36.9% | 67.3% | 72.5% (active) | 48.3% | 55.4% | 32.8%
3 | CC1=Cc2cccc(C)c2C(=O)C1=O | 93.6% (active) | 95.2% (active) | 94.5% (active) | 92.8% (active) | 93.8% (active) | 93.2% (active)
4 | O=C(Nc1ccc(F)cc1)c1ccc([N+](=O)[O-])cc1 | 0.5% | -1% | 36.1% | -9.6% | 19% | 8.15%
5 | CCOC(=O)Cc1nc2ccccc2[nH]1 | 4.4% | -7.85% | -13.2% | -103% | -12.2% | -3.2%
6 | C/C(CC(=O)Nc1ccc(Cc2ccc(Br)cc2)cc1)=N/Nc1ccc([N+](=O)[O-])cc1[N+](=O)[O-] | 25.1% | 12.6% | 31.3% | 16.5% | 4.1% | 24.7%
7 | CCC(=O)c1cccc2cccc(C(c3ccccc3)c3ccccc3)c12 | 1.85% | 14.4% | 6.35% | -7.05% | 8.7% | -19.6%
8 | CCOC(=O)/C(SC#N)=C(/N)N1CCCC1 | -12.2% | -43.8% | -4% | 9.95% | 0.75% | -14.2%
9 | NNC(=O)c1nnn(CCc2ccccc2)c1C(=O)NN | -1.45% | 3.25% | -1.15% | 5.55% | -9.55% | -3.9%
10 | NC(N)=Nc1ccc(-c2ccc(N=C(N)N)cc2)cc1 | -9.35% | 6.4% | 0.85% | -22.2% | -24.9% | -7.95%
11 | O=c1nc2sccn2c2ncccc12 | -18.5% | 5.35% | -11.8% | 46.6% | 10.9% | 16.1%
12 | CCCCCCCCCCCCCCCCCCOC(=O)CC(C)=O | -2.75% | -4.55% | -12.2% | -5% | -9.2% | 3.95%
13 | CCOC(=O)C(C)N1C(=O)c2ccccc2C1=O (stereo not drawn) | 6.4% | -20.4% | -22% | 13.3% | 21.4% | 0.55%
14 | COC(=O)C(=O)C(C(=O)C=C(C)C)C(=O)C(=O)Nc1ccc(C)cc1C (stereo not drawn) | -4.9% | -17.5% | -3.55% | 11.2% | -18.6% | -29.6%
15 | CC1(C)OC(=O)N=C1c1ccccc1Cl | -18.1% | -18.4% | -11.3% | -11.4% | -15.6% | 7.65%
16 | CCc1ccc2c(c1)CCCC2(C)C | -2.5% | -10.2% | 2.25% | -8.3% | 0.3% | -0.05%
17 | COc1ccc(OC)c2[nH]c(=O)c(C)nc12 | 7.15% | 1.85% | 5.75% | -4.85% | 4.35% | -4.3%
18 | CCOC(=O)CCC(NC(=O)OCc1ccccc1)C(=O)NC(CCC(=O)OCC)C(=O)NN (stereo not drawn) (Cbz-Glu(OEt)-Glu(OEt)-NHNH2; configuration not given here) | 2.65% | 7.75% | 2.5% | 11.8% | 23.2% | 27.3%
19 | CC(C)(C)OC(=O)C(=[N+]=[N-])C(=O)OC(C)(C)C | 8.75% | 1.5% | 2.3% | -28.5% | -7.15% | 17.7%

Row | SMILES | growth inhibition [1] | growth inhibition [2] | growth inhibition [3] | growth inhibition [4] | growth inhibition [5] | growth inhibition [6]
20 | Cc1ccc(C2=CC=C(c3ccccc3)C2)cc1 | -22.1% | 5.8% | -24.1% | 58.6% | 4.4% | 36.6%
21 | Cc1ccccc1N=C(N)N | 4.3% | 2.5% | -1.35% | -3.3% | -0.2% | -1.95%
22 | CCOC(=O)C1=C(O)C(=O)C=C(O)C1=N | -12.2% | -2.6% | -11.6% | 4.5% | -18.4% | 9.65%
23 | Cc1cc(Cl)ccc1N=C1NC(=O)C(CC(=O)Nc2ccc([N+](=O)[O-])cc2[N+](=O)[O-])S1 (stereo not drawn) | 25.1% | -4% | 12.1% | -58.9% | 13% | 33.1%
24 | CC1=C(C)C(C#N)(C(=O)CBr)C(=N)O1 (stereo not drawn) | 37.4% | 28.1% | 44% | 0% | 33.1% | 68.2%
25 | Cc1ccc(SCC(O)=C2C(=O)CCCC2=O)cc1 | -11.4% | -12.3% | 15.1% | -0.45% | -2.25% | -7.45%
26 | CCCOC(CCC(=O)NC(C)(C)C)CC(=O)NC(C)(C)C (stereo not drawn) | 5.85% | 5.45% | 6.9% | 4.15% | 0.55% | -9.9%
27 | NC(=S)N/N=C1/CN(c2ccc(Cl)c(Cl)c2)CC(=O)C1c1nc2ccccc2s1 (stereo not drawn) | 49.1% | 28.6% | 53% | 26.1% | -0.65% | 52.2%
28 | N=C(N)SCCCCCSC(=N)N | 4.05% | -12.2% | -4.9% | -3.15% | -6.35% | 12.8%
29 | Cc1cc(C)[nH]c(=O)c1 | 9.2% | 0.75% | -2.75% | 3.8% | 20.1% | 4.4%
30 | CCC[CH2][Sn]1([CH2]CCC)[O]C2C(CO)OC(n3c(Br)c(C#N)c4c(N)ncnc43)C2[O]1 (stereo not drawn) | 98.4% (active) | 98.5% (active) | 98.7% (active) | 98.7% (active) | 97.7% (active) | 98% (active)
31 | COc1cc(C(=O)N(C)C)cc(OC)c1OC | -1.25% | 2.65% | -6.6% | 2.25% | -4% | 5.5%
32 | CC1=C(c2ccccc2)OC(c2ccccc2)=C[P+]1(c1ccccc1)c1ccccc1 | 97.8% (active) | 99.5% (active) | 99.4% (active) | 99.3% (active) | 99.3% (active) | 99.2% (active)
33 | Clc1cc(NCc2ccco2)ncn1 | -21.8% | -6.3% | -19.5% | -3.9% | 0.85% | -11.2%
34 | NC(=S)c1cccc(OCCc2ccccc2)c1 | 97.7% (active) | 99.4% (active) | 99% (active) | 96.3% (active) | 99.2% (active) | 98.7% (active)
35 | O=C1OCC(c2ccccc2)=C1c1ccccc1 | 22.3% | -3% | 20.3% | -16% | 6.35% | 16.6%
36 | CCOC(=O)C(C)NC(=O)C(C)NC(=O)C(C)NC(=O)C(C)NC(=O)C(C)NC(=O)OCc1ccccc1 (stereo not drawn) | 87.1% (active) | 85.8% (active) | 7.15% | -0.35% | 15.7% | -46.8%
37 | O=C1c2scc(-c3ccc(F)cc3)c2-n2cccc21 | 7.8% | 12.5% | 7.6% | 3.7% | 8.65% | 24.1%
38 | CCOC(=O)c1c(-c2ccc([N+](=O)[O-])cc2)c(C=O)n(-c2ccccc2)c1C | 4.2% | -5.45% | -0.55% | -21.8% | 36.9% | 6.7%
